# NPC1 promoter act: NPC1 promoter activation | Huh7 NPC1 promoter luciferase reporter, 24 h | Potency, µM (series often up to 9.22 µM), inactives show at the highest dose activation, usual class: activators | 320,000 tested, 2.4% active | AID 485313; also: % of control where 0% means no effect; nearly all actives have a fitted effect of over 60% in size
#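 Compounds in DMSO were transferred onto Huh7 NPC1-luciferase reporter cells pre-incubated 2 h; after 24 h at 37 °C, Amplite reagent was dispensed and luminescence recorded 10 min later.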
# SMN2 splice up: increases expression of the SMN2 splice variant | AID 1458 | Potency, µM (doses to about 46.1 µM), inactives show at the top dose activity change, positive = activation, usual class: activators | HEK293 SMN2-luciferase splicing reporter, luminescence, 30-36 h | 210,000 tested, 2.8% active; also: % of control where 0% means no effect; nearly all actives have a fitted effect of over 55% in size
#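 HEK293 cells carry an SMN2 […]–luciferase reporter in which exon 7 inclusion puts luciferase in frame. Cells were plated 10-12 h before compound addition, then incubated 30-36 h at 37C. ONE-Glo luminescence was read; sodium butyrate at 4.5 mM final served as control.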
# FLuc modulator: firefly luciferase modulation, counter-screen for miR-21 project; purified FLuc, Km substrates, luminescence inhibition; Potency, µM (top dose mostly 57.5 µM), for the others: at the highest dose activity change, negative = inhibition, actives largely listed as inhibitors; 360,000 tested, 6.9% active; AID 588342;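 also: plate controls were vehicle for no effect and reference inhibitor for full effect; nearly all actives have a fitted effect of over 55% in size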
# Target sequence (P08659 whole entry, looked up): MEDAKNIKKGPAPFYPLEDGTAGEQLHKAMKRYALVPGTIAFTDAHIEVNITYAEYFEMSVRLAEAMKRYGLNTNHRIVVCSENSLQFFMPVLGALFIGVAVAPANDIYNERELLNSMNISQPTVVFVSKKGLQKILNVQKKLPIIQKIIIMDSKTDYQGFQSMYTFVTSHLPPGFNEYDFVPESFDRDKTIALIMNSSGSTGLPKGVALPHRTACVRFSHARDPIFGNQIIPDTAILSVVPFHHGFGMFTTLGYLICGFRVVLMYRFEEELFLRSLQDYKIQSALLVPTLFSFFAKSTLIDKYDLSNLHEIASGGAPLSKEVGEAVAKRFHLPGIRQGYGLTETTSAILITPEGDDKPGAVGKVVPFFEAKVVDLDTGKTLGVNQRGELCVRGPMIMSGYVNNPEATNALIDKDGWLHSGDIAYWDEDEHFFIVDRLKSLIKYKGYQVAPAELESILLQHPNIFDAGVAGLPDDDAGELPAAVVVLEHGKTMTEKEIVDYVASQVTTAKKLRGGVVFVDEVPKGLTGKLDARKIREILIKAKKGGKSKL
#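 Biochemical qHTS of compounds, final roughly 60 µM downward over six points, against 10 nM purified firefly luciferase using Km concentrations of substrates (10 uM D-luciferin, 10 uM ATP) in Tris acetate pH 7.5 buffer; luminescence output.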
# ELG1 genotox: inducers of genotoxicity in HEK293T ELG1-luciferase cells. Potency, µM (doses to about 46 µM), for the others: top-dose activity change, positive = activation, hits mostly activators. 330,000 tested, 1.3% active. AID 504466. HEK293T ELG1-luciferase reporter, luminescence, 16 h; also: % of control where 0% means no effect; nearly all actives have a fitted effect of over 60% in size
#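 After overnight (16 hr) compound treatment at 37 °C, ELG1-luciferase HEK293T cells were lysed with ONE-Glo; luminescence quantified 30 min later at room temperature.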
# Rab9 promoter act: activates the Rab9 promoter; Huh7 Rab9 promoter-luciferase reporter, luminescence, 24 h; Potency, µM (top dose mostly 9.22 µM), inactives show at the highest dose activation, negative = inhibition, usual class: activators; 320,000 tested, 2.8% active; also: % of control where 0% means no effect; nearly all actives have a fitted effect of over 60% in size
#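 Steps: seed 1500 Huh7 Rab9-luc cells per well, rest 2 h at 37 °C; add compound in DMSO; incubate 24 h; add luciferase reagent, 10 min ambient; read luminescence.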
# KinaseGlo FLuc: counter-screen: inhibitors of Kinase-Glo firefly luciferase. Kinase-Glo luciferase, ATP luminescence, 8 min. Potency, µM (highest dose often 38.3 µM), inactives show at the highest dose activity change, negative = inhibition, usual class: inhibitors. 200,000 tested, 0.28% active. AID 1379; also: % is scaled to controls: 0 for no effect and ±100 for the full control effect; nearly all actives have a fitted effect of over 60% in size
#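 Inhibition of Kinase-Glo luciferase light generation was assessed at 10 uM ATP in pH 7.2 imidazole buffer, with luminescence measured after eight minutes at ambient temperature.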
# The depositor's hits bear a star; u = inconclusive; x = not tested or not shown; [ ] = remark or other dose. The list is not random: actives were taken first. Their share in the collection is about 7.3%. Calls follow the shape of the dose curve; as a rule, active = well fitted curve in the direction sought with a large enough effect; inconclusive = small, poorly fitted or top-dose-only effect, or another doubt; inactive = no such curve, though single readings can be large; an effect the other way counts as inactive or inconclusive. Potency is read from the fitted curve at half-maximal effect.
SMILES,NPC1 promoter act,SMN2 splice up,FLuc modulator,ELG1 genotox,Rab9 promoter act,KinaseGlo FLuc
CCCCC(=O)Nc1cccc(-c2cn3ccccc3n2)c1,29.7%,x,12µM*,5.5%,22.5%,x
CC(=O)c1cc2c(cc1NC(=O)c1ccc(Cl)cc1)OCCO2,-1.3%,x,-3.8%,17.9%,-2.4%,x
Cc1cc(C(=O)COC(=O)c2ccc3c(c2)OCO3)c(C)n1CC1CCCO1 (stereo not drawn),1.58µM*,18.4%,2.13µM*,u,1.26µM*,-9.2%
CCc1ccccc1NC(=O)/C(C#N)=C/c1ccc(Sc2ccccc2)o1,0.0%,-25.6%,u,-4.5%,-3.9%,1.0%
CC1CCN(C(=O)c2cc(-c3ccccc3O)on2)CC1,2.51µM*,u,2.69µM*,2.59µM*,3.16µM*,3.3%
O=[N+]([O-])c1ccc(Cl)c(S(=O)(=O)Nc2ccc(-c3ccc(N4CCOCC4)nn3)cc2)c1,6.6%,x,15.1µM*,5.5%,-1.5%,x
Cn1cccc1/C=C1\SC(=Nc2ccccc2)NC1=O,-18.3%,x,9.53µM*,23.1µM*,21.8%,x
CC(C)(C)c1ccc(C(=O)Nc2ccc(OCc3cc(=O)n4ccsc4n3)cc2)cc1,x,-9.1%,-2.0%,x,x,x
CCC(C)(C)c1nnc(NC(=O)c2cccc([N+](=O)[O-])c2)s1,20.3%,u,19µM*,13.7%,22.3%,3.0%
CSc1ccc(/C=N/Nc2nc(C)cc(=O)[nH]2)cc1,16.1%,23.4%,u,9.9%,25.7%,-18.0%
Nc1ccc2oc(CCc3ccccc3)nc2c1,2.51µM*,17.8µM*,9.53µM*,u,0.708µM*,-4.0%
O=C(O)CSc1nc2ccccc2[nH]1,-3.8%,-2.0%[9.22 µM],-1.2%,-1.6%,5.6%,-2.5%[7.66 µM]
C=CCNC(=S)Nc1sc2c(c1C(N)=O)CCCC2,13.8%,x,15.1µM*,2.2%,10.0%,x
O=S1(=O)CCN(Cc2ccccn2)CC1,-2.0%,-14.9%[9.22 µM],4.4%,-0.3%,-3.1%,-0.8%[7.66 µM]
Cc1ccnc(NC(=S)NC(=O)c2cccs2)c1,1.58µM*,6.31µM*,4.26µM*,2.06µM*,0.794µM*,-6.3%
COc1ccc(CCNC(=O)c2ccc(Cl)cc2Cl)cc1,0.5%,-16.7%,16.9µM*,-3.2%,-2.1%,-0.2%
Cc1ccc(C(=O)Nc2cccc(NC(=O)c3ccc(C)o3)n2)o1,-5.0%,x,15.1µM*,0.1%,8.3%,x
CCc1ccccc1NC(=O)CSc1nnc(COc2ccccc2Cl)o1,x,-10.0%,16.9µM*,x,x,x
CCOC(=O)N1CCN(c2nc(-c3ccc(F)cc3)cs2)CC1,-2.5%,u,19µM*,u,-1.7%,0.3%
CC(C)(C)c1cc(NC(=O)c2ccc(OC3CCCC3)cc2)no1,23.4%,-18.0%,u,-0.1%,18.7%,0.9%
CCN(Cc1ccccc1)S(=O)(=O)c1ccc2c(c1)CC(C)N2C(=O)C1CCC1 (stereo not drawn),x,x,-5.0%,x,x,x
c1csc(-c2ccn[nH]2)c1,-0.4%,x,-15.5%,3.6%,1.7%,x
C/C(=N\NC(=O)c1ccccc1)c1c(C)[nH]n(-c2ccccc2)c1=O,-25.2%,x,-12.9%,4.2%,-19.9%,x
Cn1c(SCC(=O)NCC2CCCO2)ncc(C(=O)Nc2ccc(F)cc2)c1=O (stereo not drawn),0.6%,x,-17.6%,u,-5.0%,x
COc1ccc(Cn2nnnc2C(c2cc3cccc(C)c3[nH]c2=O)N2CCOCC2)cc1 (stereo not drawn),-4.5%,3.5%,11.3%,-3.1%,-7.8%,-1.4%
SMILES,NPC1 promoter act,SMN2 splice up,FLuc modulator,ELG1 genotox,Rab9 promoter act,KinaseGlo FLuc
CCc1nc(SCC(=O)Nc2cccc3ccccc23)[nH]c(=O)c1C,-2.8%,x,4.2%,-4.6%,9.9%,x
COc1ccc(OCC(=O)Nc2cccc(-c3nc4ccccc4o3)c2)cc1,4.47µM*,66.1%,u,u,u,-8.0%
O=C(Nc1ccc2c(c1)CCC2)c1cccc(F)c1,3.16µM*,11.2µM*,5.36µM*,8.2µM*,1.41µM*,-22.4%
CCCCOC(=O)c1ccc(NC(=O)C(=O)NCCN(CC)CC)cc1,-3.2%,x,3.0%,0.1%,-0.2%,x
CN1c2ccccc2C(O)=C(C(=S)Nc2ccc(Cl)cc2)S1(=O)=O,-2.3%,-18.4%,19µM*,-9.2%,-6.0%,4.6%
COc1ccc(C(=O)/C=C/Nc2ccc(S(=O)(=O)Nc3cccc(C(C)=O)c3)cc2)cc1,-9.2%,-36.3%,-5.5%,-3.9%,-16.5%,1.4%
CCC(Sc1nc2ccccc2c(=O)n1CCc1ccc(OC)c(OC)c1)C(=O)N(CC)CC (stereo not drawn),x,x,-14.1%,x,x,x
Cc1cc(SC(C)C(=O)Nc2ncc(Cl)cc2Cl)nc2ccccc12 (stereo not drawn),-1.7%,3.55µM*,-11.5%,-5.1%,-0.3%,3.9%
COc1ccc(-c2nc(SCC(=O)Nc3cccc(C(C)=O)c3)n[nH]2)cc1,x,x,6.75µM*,x,x,x
Cc1ccccc1OCC(=O)Nc1ccc(NC(=O)c2ccco2)cc1,1.2%,-3.7%,-0.7%,8.5%,11.9%,4.7%
COc1ccccc1NC(=O)c1oc2ccc(C)cc2c1C,u,u,9.53µM*,u,u,13.5%
CCOC(=O)c1ccc(N/C=C\C(=O)c2cccc(OC)c2)cc1,u,u,3.01µM*,15.8%,u,u
CC(=O)c1ccc(NC(=O)COC(=O)CC2CC3CCC2C3)cc1 (stereo not drawn),x,x,x,-0.9%,x,x
CCOC(=O)c1c(NC(=O)COC(=O)c2cccnc2OCC)sc(C(=O)N(CC)CC)c1C,x,x,x,-5.5%,x,x
COc1cccc(OCc2cc(C(=O)NC3CCOCC3)no2)c1,u,x,23.9µM*,u,u,x
Cc1ccccc1OCC(=O)Nc1cccc(S(=O)(=O)NC2=NCCCCC2)c1,-1.5%,x,16.9µM*,25.9%,1.2%,x
CC(C)CNC(=O)CN(c1ccccc1)S(=O)(=O)c1ccccc1[N+](=O)[O-],6.9%,x,-0.7%,0.2%,3.6%,x
COc1cccc(NS(=O)(=O)c2csc(C(N)=O)c2)c1,-0.3%,x,1.1%,-9.3%,-1.1%,x
Fc1ccc(-c2csc(NC3=NCCC3)n2)cc1,8.3%,15.8%,u,u,12.5%,0.4%
Cc1cccc(C(=O)Nc2ccc(-c3nc4ccccc4s3)cc2Cl)c1,x,x,-6.2%,x,x,x
CC(=O)NC(C(=O)OCC(=O)N(c1ccccc1)c1ccccc1)C(C)C (stereo not drawn),-6.8%,x,-0.9%,0.3%,2.4%,x
O=C(N/N=C/c1cc(Br)c(O)c(Br)c1)c1cc2c(ccc3ccccc32)o1,1.2%,x,3.01µM*,-0.5%,0.2%,x
CC(=O)Nc1cc(-c2nc3ccccc3o2)ccc1Cl,14.9%,x,16.9µM*,u,u,x

# Screens (PubChem)
